Common to all, as to assay: DAPPL (digital affinity profiling via proximity ligation, sequencing); 10 mM Tris-HCl pH 7.5, 50 mM NaCl, 1 mM DTT, 4% glycerol, room temperature, 30 min; GST-TFs on glutathione beads, 16-mer random dsDNA library, 0.1% formaldehyde crosslink after washing; high values mean tight binding
The target in one test is T1, FLI1 (Homo sapiens, UniProt Q01543 1-452).
T1 sequence: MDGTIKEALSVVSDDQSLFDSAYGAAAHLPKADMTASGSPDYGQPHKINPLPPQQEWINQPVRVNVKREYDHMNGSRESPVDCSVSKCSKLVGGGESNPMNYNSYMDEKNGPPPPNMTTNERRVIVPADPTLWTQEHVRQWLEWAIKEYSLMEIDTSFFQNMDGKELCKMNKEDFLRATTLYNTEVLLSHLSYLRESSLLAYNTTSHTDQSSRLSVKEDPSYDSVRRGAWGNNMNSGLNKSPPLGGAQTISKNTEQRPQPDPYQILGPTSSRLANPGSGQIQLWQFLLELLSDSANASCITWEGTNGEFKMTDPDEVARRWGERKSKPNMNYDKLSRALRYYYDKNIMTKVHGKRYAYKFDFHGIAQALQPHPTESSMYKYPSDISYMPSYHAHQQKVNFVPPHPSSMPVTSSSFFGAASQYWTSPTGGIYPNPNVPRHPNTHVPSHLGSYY
Conditions: protein: recombinant; tags: N-terminal GST; dsDNA, one strand shown. An outline of the steps: (§1)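 Sequencing on an Illumina NextSeq500 followed washing, crosslinking with 0.1% formaldehyde, proximity ligation (BsaI/T4 ligase, 1 h, 37 °C) and PCR amplification of pools that had been incubated for 30 min at room temperature with 200 nmole of a random double-stranded 16-mer DNA library in Tris/NaCl/DTT/glycerol buffer. Each pool held DNA-barcoded human transcription factors, expressed in yeast as GST fusions and captured on glutathione beads, plus a tag-only sample. Binding signal is a hexamer's read frequency for a factor divided by its frequency in the tag-only sample.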

In the next test the target is T2, ELK1 (Homo sapiens, UniProt P19419 1-428).
T2 sequence: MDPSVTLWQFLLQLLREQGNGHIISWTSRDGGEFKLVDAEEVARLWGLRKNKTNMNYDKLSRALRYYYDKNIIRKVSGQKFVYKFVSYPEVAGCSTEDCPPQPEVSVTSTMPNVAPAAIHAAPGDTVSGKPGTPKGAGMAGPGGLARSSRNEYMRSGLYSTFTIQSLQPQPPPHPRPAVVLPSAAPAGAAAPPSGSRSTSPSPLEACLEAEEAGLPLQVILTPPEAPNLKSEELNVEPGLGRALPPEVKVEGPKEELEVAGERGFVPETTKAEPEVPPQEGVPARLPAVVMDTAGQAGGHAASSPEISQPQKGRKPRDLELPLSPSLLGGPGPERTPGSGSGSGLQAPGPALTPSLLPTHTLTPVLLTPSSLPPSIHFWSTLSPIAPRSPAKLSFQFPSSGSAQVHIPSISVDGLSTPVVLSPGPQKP
The settings on record: protein: recombinant; tags: N-terminal GST; dsDNA, one strand shown. An outline of the steps:
as §1

The target in a further test is T3, GABPA (Homo sapiens, UniProt Q06546 1-454).
T3 sequence: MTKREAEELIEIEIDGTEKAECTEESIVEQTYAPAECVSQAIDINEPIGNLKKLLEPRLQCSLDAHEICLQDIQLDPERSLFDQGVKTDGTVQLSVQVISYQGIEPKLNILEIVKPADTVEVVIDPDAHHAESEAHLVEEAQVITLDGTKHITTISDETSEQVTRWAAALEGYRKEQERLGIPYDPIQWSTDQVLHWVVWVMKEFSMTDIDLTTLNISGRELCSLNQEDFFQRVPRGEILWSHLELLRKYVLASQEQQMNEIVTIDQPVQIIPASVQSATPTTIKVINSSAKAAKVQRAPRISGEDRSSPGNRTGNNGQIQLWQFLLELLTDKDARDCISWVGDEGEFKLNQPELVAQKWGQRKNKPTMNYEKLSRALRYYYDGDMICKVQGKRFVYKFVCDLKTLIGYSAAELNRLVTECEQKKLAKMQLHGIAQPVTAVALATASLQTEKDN
Conditions: protein: recombinant; tags: N-terminal GST; dsDNA, one strand shown. An outline of the steps:
as §1

For a further test, the target named is T4, ERG (Homo sapiens, UniProt P11308 1-479).
T4 sequence: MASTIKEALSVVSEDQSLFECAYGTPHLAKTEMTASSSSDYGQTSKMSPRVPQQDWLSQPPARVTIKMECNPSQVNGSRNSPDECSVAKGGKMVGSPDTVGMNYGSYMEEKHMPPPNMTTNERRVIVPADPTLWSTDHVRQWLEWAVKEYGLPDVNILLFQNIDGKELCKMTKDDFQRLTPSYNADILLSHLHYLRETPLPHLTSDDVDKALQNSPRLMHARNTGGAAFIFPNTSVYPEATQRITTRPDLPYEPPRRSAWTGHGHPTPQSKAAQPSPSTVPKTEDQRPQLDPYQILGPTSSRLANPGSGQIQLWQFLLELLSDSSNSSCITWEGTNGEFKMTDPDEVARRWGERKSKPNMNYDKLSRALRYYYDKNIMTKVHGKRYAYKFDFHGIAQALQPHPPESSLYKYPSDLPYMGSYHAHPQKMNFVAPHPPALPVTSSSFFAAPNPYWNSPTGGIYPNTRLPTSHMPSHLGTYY
The settings on record: protein: recombinant; tags: N-terminal GST; dsDNA, one strand shown. Summed up:
as §1

The target in another test is ELF1 (Homo sapiens, UniProt P32519 1-619). The settings on record: protein: recombinant; tags: N-terminal GST; dsDNA, one strand shown. An outline of the steps:
as §1

In the next test the target is T5, EHF (Homo sapiens, UniProt Q9NZC4 1-300).
T5 sequence: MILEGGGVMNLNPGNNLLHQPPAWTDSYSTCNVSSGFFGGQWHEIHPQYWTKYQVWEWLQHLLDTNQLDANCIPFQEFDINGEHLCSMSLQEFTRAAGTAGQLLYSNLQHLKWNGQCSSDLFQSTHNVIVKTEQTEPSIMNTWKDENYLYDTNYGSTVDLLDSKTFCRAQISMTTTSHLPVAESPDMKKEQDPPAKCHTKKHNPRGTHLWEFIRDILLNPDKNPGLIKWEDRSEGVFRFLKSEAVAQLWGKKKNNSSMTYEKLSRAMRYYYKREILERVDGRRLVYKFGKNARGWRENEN
The settings on record: protein: recombinant; tags: N-terminal GST; dsDNA, one strand shown. Summed up: as §1

A further test has as its target SPI1 (Homo sapiens, UniProt P17947 1-270). The settings on record: protein: recombinant; tags: N-terminal GST; dsDNA, one strand shown. Summed up: as §1
The target in a further test is SPIB (Homo sapiens, UniProt Q01892 1-262). The settings on record: protein: recombinant; tags: N-terminal GST; dsDNA, one strand shown. An outline of the steps:
as §1

The target in a further test is T6, ELK3 (Homo sapiens, UniProt P41970 1-407).
T6 sequence: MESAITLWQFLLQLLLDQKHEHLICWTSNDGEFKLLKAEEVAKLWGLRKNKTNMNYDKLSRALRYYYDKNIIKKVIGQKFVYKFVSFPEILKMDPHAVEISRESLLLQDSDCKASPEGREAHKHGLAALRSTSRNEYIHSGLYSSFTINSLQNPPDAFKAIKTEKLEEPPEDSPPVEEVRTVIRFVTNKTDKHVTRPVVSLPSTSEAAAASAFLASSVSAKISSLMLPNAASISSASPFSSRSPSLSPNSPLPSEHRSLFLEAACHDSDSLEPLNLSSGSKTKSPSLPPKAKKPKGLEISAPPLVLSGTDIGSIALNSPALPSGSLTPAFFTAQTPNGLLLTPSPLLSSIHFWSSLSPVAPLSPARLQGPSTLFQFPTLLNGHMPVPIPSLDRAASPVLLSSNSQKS
Conditions: protein: recombinant; tags: N-terminal GST; dsDNA, one strand shown. An outline of the steps: as §1

The target in a further test is T7, FEV (Homo sapiens, UniProt Q99581 1-238).
T7 sequence: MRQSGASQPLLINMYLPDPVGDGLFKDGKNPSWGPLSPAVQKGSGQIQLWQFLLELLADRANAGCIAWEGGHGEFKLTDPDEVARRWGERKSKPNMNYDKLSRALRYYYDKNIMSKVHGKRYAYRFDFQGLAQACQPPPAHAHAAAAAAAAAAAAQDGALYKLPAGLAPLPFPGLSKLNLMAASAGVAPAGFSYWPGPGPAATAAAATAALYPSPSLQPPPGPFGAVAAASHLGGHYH
Conditions: protein: recombinant; tags: N-terminal GST; dsDNA, one strand shown. Summed up:
as §1

A further test concerns the target ETV5 (Homo sapiens, UniProt P41161 1-510). The settings on record: protein: recombinant; tags: N-terminal GST; dsDNA, one strand shown. Summed up: as §1
The next test addresses HSF1 (Homo sapiens, UniProt Q00613 1-529). Conditions: protein: recombinant; tags: N-terminal GST; chain copies: 3; dsDNA, one strand shown. An outline of the steps:
as §1

A further test concerns the target T8, SPIC (Homo sapiens, UniProt Q8N5J4 1-248).
T8 sequence: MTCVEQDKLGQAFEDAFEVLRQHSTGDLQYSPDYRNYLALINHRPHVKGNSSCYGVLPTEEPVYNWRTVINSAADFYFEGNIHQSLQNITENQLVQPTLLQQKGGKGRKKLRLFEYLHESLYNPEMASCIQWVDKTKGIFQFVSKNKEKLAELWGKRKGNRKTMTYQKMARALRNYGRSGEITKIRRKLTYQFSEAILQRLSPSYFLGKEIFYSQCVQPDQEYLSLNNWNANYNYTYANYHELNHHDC
The settings on record: protein: recombinant; tags: N-terminal GST; dsDNA, one strand shown. Summed up: as §1

The next test concerns the target ELF4 (Homo sapiens, UniProt Q99607 1-663). The settings on record: protein: recombinant; tags: N-terminal GST; dsDNA, one strand shown. Summed up: as §1
The target of another test is T9, ELK4 (Homo sapiens, UniProt P28324-2 1-405).
T9 sequence: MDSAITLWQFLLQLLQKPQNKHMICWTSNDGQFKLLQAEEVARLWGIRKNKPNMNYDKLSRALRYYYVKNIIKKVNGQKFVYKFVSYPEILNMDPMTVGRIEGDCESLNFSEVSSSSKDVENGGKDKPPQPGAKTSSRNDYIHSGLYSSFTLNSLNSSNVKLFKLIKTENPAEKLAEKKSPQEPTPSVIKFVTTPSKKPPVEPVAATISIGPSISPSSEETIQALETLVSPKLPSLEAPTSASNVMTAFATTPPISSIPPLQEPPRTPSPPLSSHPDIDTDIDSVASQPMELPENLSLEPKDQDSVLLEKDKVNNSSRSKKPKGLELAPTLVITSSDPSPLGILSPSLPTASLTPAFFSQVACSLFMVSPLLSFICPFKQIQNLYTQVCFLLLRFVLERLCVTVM
The settings on record: protein: recombinant; tags: N-terminal GST; dsDNA, one strand shown. Summed up:
as §1

The next test has as its target T10, ETV2 (Homo sapiens, UniProt O00321 1-342).
T10 sequence: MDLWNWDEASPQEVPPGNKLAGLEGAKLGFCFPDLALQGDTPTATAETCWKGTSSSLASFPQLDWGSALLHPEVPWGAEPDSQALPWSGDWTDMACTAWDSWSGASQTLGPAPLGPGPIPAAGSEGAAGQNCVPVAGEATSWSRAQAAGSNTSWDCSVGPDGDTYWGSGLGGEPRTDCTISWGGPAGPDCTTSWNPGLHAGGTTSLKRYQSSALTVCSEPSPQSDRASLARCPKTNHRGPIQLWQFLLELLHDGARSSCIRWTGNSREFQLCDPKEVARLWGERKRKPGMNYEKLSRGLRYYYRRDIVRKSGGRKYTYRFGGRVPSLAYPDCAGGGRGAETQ
Conditions: protein: recombinant; tags: N-terminal GST; dsDNA, one strand shown. An outline of the steps: as §1

A further test has as its target T11, ELF3 (Homo sapiens, UniProt P78545 1-371).
T11 sequence: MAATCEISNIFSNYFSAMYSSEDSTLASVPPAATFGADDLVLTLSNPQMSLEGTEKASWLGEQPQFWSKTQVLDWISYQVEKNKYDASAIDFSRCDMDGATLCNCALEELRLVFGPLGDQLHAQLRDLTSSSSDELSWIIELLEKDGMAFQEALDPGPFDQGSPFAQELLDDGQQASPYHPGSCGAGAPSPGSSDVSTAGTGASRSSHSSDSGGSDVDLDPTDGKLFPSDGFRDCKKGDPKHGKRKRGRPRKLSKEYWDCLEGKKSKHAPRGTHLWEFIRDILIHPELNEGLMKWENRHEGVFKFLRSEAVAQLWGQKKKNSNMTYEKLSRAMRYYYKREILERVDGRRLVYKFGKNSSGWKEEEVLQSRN
The settings on record: protein: recombinant; tags: N-terminal GST; dsDNA, one strand shown. An outline of the steps:
as §1

In another test the target is ETV1 (Homo sapiens, UniProt P50549 1-477). Conditions: protein: recombinant; tags: N-terminal GST; dsDNA, one strand shown. Summed up:
as §1

Chain of SPIB (Q01892 whole entry): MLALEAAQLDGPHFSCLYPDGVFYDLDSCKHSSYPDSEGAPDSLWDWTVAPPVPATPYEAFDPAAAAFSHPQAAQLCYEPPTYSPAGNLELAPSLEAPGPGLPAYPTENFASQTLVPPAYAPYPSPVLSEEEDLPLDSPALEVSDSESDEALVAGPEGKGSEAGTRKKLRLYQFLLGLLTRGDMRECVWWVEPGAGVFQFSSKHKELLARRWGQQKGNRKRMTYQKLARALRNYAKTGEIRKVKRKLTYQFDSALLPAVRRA
Chain of HSF1 (Q00613 whole entry): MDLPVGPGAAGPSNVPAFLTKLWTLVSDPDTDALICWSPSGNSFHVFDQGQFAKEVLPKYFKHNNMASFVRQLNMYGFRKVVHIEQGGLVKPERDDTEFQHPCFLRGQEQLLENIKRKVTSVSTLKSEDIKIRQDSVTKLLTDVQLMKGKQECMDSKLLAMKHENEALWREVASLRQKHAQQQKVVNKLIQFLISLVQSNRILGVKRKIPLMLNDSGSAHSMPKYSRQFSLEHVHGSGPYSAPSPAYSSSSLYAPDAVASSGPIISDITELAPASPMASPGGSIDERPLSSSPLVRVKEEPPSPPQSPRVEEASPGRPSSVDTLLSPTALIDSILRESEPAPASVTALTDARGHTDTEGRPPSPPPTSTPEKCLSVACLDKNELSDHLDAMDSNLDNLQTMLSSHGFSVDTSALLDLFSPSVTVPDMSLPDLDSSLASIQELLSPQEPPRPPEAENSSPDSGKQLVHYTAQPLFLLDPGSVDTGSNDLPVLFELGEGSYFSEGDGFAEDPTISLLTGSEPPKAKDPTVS
Chain of ETV5 (P41161 whole entry): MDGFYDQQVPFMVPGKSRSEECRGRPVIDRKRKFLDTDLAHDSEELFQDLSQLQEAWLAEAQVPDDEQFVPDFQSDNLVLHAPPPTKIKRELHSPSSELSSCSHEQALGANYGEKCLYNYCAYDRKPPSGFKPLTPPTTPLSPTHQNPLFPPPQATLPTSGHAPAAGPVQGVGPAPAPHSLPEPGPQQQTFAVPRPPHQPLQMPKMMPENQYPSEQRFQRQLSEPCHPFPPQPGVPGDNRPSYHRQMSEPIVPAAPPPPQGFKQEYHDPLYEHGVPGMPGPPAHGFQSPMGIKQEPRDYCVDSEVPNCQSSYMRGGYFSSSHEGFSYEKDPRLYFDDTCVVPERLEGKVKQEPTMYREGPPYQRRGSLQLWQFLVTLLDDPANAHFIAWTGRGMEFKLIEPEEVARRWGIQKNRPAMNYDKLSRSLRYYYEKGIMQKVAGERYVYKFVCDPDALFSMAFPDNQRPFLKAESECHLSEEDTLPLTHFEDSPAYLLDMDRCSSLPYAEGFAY
Chain of ETV1 (P50549 whole entry): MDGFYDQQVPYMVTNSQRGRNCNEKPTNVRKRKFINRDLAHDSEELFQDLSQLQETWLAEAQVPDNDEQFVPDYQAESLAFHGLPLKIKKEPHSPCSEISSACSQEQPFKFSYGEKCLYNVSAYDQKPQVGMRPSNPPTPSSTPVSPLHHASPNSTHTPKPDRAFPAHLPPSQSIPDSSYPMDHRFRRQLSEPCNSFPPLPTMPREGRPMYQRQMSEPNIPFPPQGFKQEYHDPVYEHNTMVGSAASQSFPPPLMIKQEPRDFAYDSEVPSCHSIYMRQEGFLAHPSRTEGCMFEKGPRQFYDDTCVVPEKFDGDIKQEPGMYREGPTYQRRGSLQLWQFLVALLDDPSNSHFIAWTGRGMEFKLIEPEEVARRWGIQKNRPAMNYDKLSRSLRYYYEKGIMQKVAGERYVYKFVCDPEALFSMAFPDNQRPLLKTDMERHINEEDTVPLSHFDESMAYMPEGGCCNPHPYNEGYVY
Chain of ELF4 (Q99607 whole entry): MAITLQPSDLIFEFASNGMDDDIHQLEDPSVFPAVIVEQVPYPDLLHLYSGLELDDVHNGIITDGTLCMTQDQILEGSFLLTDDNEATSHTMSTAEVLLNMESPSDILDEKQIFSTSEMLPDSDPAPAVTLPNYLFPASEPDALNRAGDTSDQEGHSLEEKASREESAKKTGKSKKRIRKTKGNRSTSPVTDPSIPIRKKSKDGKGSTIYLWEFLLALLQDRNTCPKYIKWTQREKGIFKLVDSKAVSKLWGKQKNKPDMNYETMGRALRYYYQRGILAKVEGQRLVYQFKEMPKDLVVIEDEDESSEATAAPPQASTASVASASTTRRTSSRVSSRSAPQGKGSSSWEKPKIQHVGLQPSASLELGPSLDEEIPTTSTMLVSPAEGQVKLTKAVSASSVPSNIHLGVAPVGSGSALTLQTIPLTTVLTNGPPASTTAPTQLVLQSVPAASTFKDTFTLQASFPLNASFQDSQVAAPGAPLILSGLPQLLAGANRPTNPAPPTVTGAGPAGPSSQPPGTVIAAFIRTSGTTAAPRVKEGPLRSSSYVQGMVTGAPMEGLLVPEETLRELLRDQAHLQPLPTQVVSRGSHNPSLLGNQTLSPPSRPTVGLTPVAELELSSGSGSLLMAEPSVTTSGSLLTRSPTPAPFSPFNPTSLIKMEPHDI
Chain of ELF1 (P32519 whole entry): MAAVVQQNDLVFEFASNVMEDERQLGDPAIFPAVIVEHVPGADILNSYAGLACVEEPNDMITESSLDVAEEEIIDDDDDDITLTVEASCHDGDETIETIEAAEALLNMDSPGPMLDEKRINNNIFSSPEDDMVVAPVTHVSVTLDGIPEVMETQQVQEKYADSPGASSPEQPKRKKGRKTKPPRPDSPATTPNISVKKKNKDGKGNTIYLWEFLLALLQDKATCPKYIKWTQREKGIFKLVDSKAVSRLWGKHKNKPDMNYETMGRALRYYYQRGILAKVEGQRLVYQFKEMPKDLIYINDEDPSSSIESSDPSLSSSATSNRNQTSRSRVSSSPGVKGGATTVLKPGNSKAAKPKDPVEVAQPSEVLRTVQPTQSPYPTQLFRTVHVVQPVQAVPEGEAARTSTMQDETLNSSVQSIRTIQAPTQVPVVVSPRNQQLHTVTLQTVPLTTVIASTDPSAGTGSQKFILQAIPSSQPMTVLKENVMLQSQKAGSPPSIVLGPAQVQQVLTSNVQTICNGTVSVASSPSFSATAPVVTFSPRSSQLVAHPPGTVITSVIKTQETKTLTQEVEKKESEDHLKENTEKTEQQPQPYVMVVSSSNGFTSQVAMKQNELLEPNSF

For GCAAAA, the binding signal with FLI1 is 1.04 fold enrichment (6-mer frequency, TF over GST control); with ELK1, 1.08 fold enrichment (6-mer frequency, TF over GST control); with GABPA, 1.08 fold enrichment (6-mer frequency, TF over GST control); with ERG it was 1.05 fold enrichment (6-mer frequency, TF over GST control); with ELF1, 1.09 fold enrichment (6-mer frequency, TF over GST control); in the test with EHF it was 1.14 fold enrichment (6-mer frequency, TF over GST control). Besides, the binding signal in the test with SPI1 was 1.16 fold enrichment (6-mer frequency, TF over GST control); with SPIB it was 1.13 fold enrichment (6-mer frequency, TF over GST control); with ELK3 it was 1.15 fold enrichment (6-mer frequency, TF over GST control); with FEV it was 1.08 fold enrichment (6-mer frequency, TF over GST control); with ETV5, 1.07 fold enrichment (6-mer frequency, TF over GST control); with HSF1 it was 1.01 fold enrichment (6-mer frequency, TF over GST control). The binding signal with SPIC was 1.06 fold enrichment (6-mer frequency, TF over GST control); with ELF4 it was 1.13 fold enrichment (6-mer frequency, TF over GST control); with ELK4, 1.16 fold enrichment (6-mer frequency, TF over GST control); with ETV2, 1.14 fold enrichment (6-mer frequency, TF over GST control); in the test with ELF3, 1.2 fold enrichment (6-mer frequency, TF over GST control); with ETV1, 1.14 fold enrichment (6-mer frequency, TF over GST control).

(Values after paper PMC7862700, “An all-to-all approach to the identification of sequence-specific readers for epigenetic DNA modifications on cytosine”.)
